Results from PubChem BioAssay AID740 (SRMLSC, 2007).
Out of some 96,000 compounds screened, about 65 (0.07%) were called active. For the sample, actives were picked, then their nearest neighbours and some compounds at random. Values without a mark were called inactive. No stated cut-off is given here; in the data, active means inhibition above about 25%; inactive means the rest.

Assay: unspecified inhibition readout at 50 µM (AID 740)
Conditions: unspecified screen; active compounds read high
With Cn1nc([N+](=O)[O-])nc1Sc1ccc(C(C)(C)C)cc1 the inhibition was 9.59%. For NC(=S)NNc1cccc(Cl)c1, the inhibition was “inactive”. With CCSc1nnc([C@H](Cc2ccccc2)NC(=O)OC(C)(C)C)o1 the inhibition was 26.7% (active). With Cc1nc2nc(-c3ccccc3)[nH]n2c(=O)c1Cc1ccccc1 the inhibition was 62% (active). In the case of O=C1CSC(=S)N1Cc1cccnc1, the inhibition is reported as 28.6% (active). In the case of CC(c1ccco1)N(C(=O)COc1ccccc1[N+](=O)[O-])c1ccccn1 (configuration not stated), the inhibition is reported as 0.73%. CCc1c(C)[nH]c2nc3ccccc3n2c1=O gave an inhibition of 1.48%. Work on CN1C(=O)c2cccc3c(S(=O)(=O)Nc4ccccn4)ccc1c23 yielded an inhibition of 3.37%. In the case of C=CCOc1ccc(/C(CC)=N/O)c(OC)c1, the inhibition is reported as 1.57%. In the case of Cc1cc(C)cc(C(=O)N(c2ccccn2)C(C)c2ccco2)c1 (configuration not stated), the inhibition is reported as 0.71%. For C=CCNC(=S)Nc1cccc2ccccc12, the inhibition was 0.02%. COc1ccc(OC)c(-n2c(SCC(=O)NCc3ccco3)nnc2-c2c[nH]c3ccccc23)c1 gave an inhibition of 0.83%. With O=C1NC2=C(CCc3ccccc32)C(c2ccc(Br)cc2)N1 (configuration not stated) the inhibition was 70.4% (active). With O=C(CCS(=O)(=O)c1cccc2nsnc12)NCc1ccccc1Cl the inhibition was 79.1% (active). CC(=O)Nc1cc(C(C)C)c(O)c(C(C)C)c1 gave an inhibition of 0.28%. For O=C1CC(C(=O)Nc2ccccc2)C2(CCCC2)O1 (configuration not stated), the inhibition was “inactive”. With COc1ccc2nnc(-c3ccccc3)n2n1 the inhibition was 1.04%. For CC(C)(c1ccccc1)c1ccc(OCCn2cnc3ccccc3c2=O)cc1, the inhibition was “inactive”. CC(C)c1cc(NC(=O)C(C)(C)C)cc(C(C)C)c1O showed an inhibition of 0.31%. CCN1CCN(CC(O)COc2ccc(C(C)=O)cc2)CC1 (configuration not stated) gave an inhibition of 0.4%. Cc1ccc(-c2nnc3ccc(SCC(=O)NCc4ccco4)nn23)cc1 gave an inhibition of 2.76%. For CC(C)CCNC(=O)C(c1cccs1)N(CC1CCCO1)C(=O)Cn1nnc2ccccc21 (configuration not stated), the inhibition was “inactive”. For CCOC(=O)c1cnc(SCC(=O)N2CCc3ccccc32)nc1N, the inhibition was “inactive”. In the case of CCCCCn1c(=O)c(C(=O)Nc2c(C)n(C)n(-c3ccccc3)c2=O)c(O)c2ccccc21, the inhibition is reported as 34.4% (active). With COC(=O)c1ccc(C2NC(=S)N(c3ccccc3)C(C)=C2C(=O)Nc2ccccc2OC)cc1 (configuration not stated) the inhibition was “inactive”. For CCOC(=O)c1cnn(-c2ccccc2)c1-n1cccc1C(=O)C(=O)Nc1ccc(F)cc1, the inhibition was 0.4%. With CCCCOc1cccc(NC(=O)CSc2nccn2C)c1 the inhibition was “inactive”. For O=C(O)CCS(=O)(=O)c1nc(-c2cccs2)cc(C(F)(F)F)n1, the inhibition was “inactive”. In the case of Cn1nc([N+](=O)[O-])nc1Sc1nnc(-c2ccccc2)o1, the inhibition is reported as 28.3% (active). In the case of COc1ccc(NS(=O)(=O)c2ccc(OC)c(N(C)S(=O)(=O)c3ccc(Cl)cc3)c2)cc1, the inhibition is reported as 25.8% (active). For N#Cc1ccc2ccn(CC(=O)NC3CCCCC3)c2c1, the inhibition was “inactive”. In the case of CCOC(=O)/C=C1\SCC(=O)N1CC(=O)NC1CCCCC1, the inhibition is reported as 0.43%. With CC(C)c1ccc(C(=O)N(c2ccccn2)C(C)c2ccco2)cc1 (configuration not stated) the inhibition was 4.01%. In the case of CSc1nnnn1-c1ccc(C(=O)OCC(=O)N2CCOCC2)cc1, the inhibition is reported as “inactive”. In the case of C=CCN(c1ccc(C(=O)N2CCCC2)cc1)S(C)(=O)=O, the inhibition is reported as “inactive”. For O=C(O)c1ccc(CSCc2ccccc2F)o1, the inhibition was “inactive”. For CC(=O)Cc1nsc(NC(=O)c2ccc(-c3ccccc3Cl)o2)n1, the inhibition was “inactive”. With COc1ccc(S(=O)(=O)Nc2ccc(C)cc2)cc1N(C)S(=O)(=O)c1ccc(Cl)cc1 the inhibition was “inactive”. For COc1ccc(S(=O)(=O)Nc2ccc(F)cc2)cc1N(C)S(=O)(=O)c1ccc(Cl)cc1, the inhibition was “inactive”. For O=C(CSc1ccc2nnc(-c3ccncc3)n2n1)NCc1ccco1, the inhibition was 28.9% (active). For NC(=O)c1c(NC(=O)CSc2nnc(Cc3ccccc3)n2Cc2ccco2)sc2c1CCC2, the inhibition was 27% (active). For CCS(=O)(=O)Nc1ccc(-c2ccc(NS(=O)(=O)CC)c(OC)c2)cc1OC, the inhibition was 0.7%. For CCn1cc(C(=O)O)c(=O)c2cc(F)c(N3CCN(C(=O)Nc4ccccc4)CC3)cc21, the inhibition was 1.47%. For CCn1c(SCc2nc(-c3ccccc3)no2)nnc1-c1cccs1, the inhibition was 0.11%. With O=C(Nc1cccc(O)c1)c1noc2c1CCc1ccccc1-2 the inhibition was 66.5% (active). With CN1CCN(c2nc(-c3ccc(Br)cc3)nnc2-c2ccccc2)CC1 the inhibition was “inactive”. With Cc1c(NS(=O)(=O)c2ccc3c(c2)OCCO3)cccc1-c1nc2cccnc2s1 the inhibition was “inactive”. For COC(=O)C(C(=O)OC)C(C[N+](=O)[O-])c1ccc(OC)cc1 (configuration not stated), the inhibition was “inactive”. In the case of CC#CCCC(=O)N1C=Cc2ccccc2C1C#N (configuration not stated), the inhibition is reported as “inactive”. With CC(NC(=O)c1ccc(F)cc1)c1ccccc1 (configuration not stated) the inhibition was 1.4%. With CC1CC(C)CN(C(=O)COc2ccc(-c3nnco3)cc2)C1 (configuration not stated) the inhibition was “inactive”. For O=C(Nc1c(-c2ccccc2)nc2sccn12)c1ccccc1, the inhibition was 48.5% (active). Cc1ccc(NC(=S)C2=C(O)c3ccccc3N(C)S2(=O)=O)cc1 gave an inhibition of 9.88%. With COc1cccc(-c2nc(CS(=O)(=O)CC(=O)N3CCc4ccccc43)c(C)o2)c1 the inhibition was “inactive”. In the case of CCOC(=O)CN(C(=O)Cn1nnc2ccccc21)C(C(=O)NCCOC)c1ccccc1 (configuration not stated), the inhibition is reported as “inactive”. For Cc1nc2scc(-c3ccco3)c2c(=O)n1/N=C/N(C)C, the inhibition was 25.3% (active). For COC(=O)c1nc(-c2ccc(C)cc2)oc1N(C)C, the inhibition was “inactive”. In the case of Cc1ccc2nc(NC(=O)C3CCN(S(=O)(=O)c4cccs4)CC3)sc2c1, the inhibition is reported as 2.46%. In the case of Cc1ccc(C2NC(=O)NC3=C2CCc2ccccc23)cc1 (configuration not stated), the inhibition is reported as 85.8% (active). C(=C\c1ccccc1)/CSc1nnc(-c2cccnc2)o1 gave an inhibition of 0.18%. With Cc1cc2oc(C(=O)Nc3cccnc3)c(C)c2cc1C the inhibition was “inactive”. In the case of Cc1cc(C)n(CC(O)Cn2c(C)c(C)c3ccccc32)n1 (configuration not stated), the inhibition is reported as 0.73%.
